A short description of test [1]: qHTS assay to identify small molecule antagonists of the peroxisome proliferator-activated receptor delta (PPARd) signaling pathway - cell viability counter screen (AID 743213; active = well fitted curve in the direction sought with a large enough effect in the repeat runs; an effect the other way counts as inactive or inconclusive; note: nearly all actives have a fitted effect of over 50% in size). Put shortly:
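Same-well viability: cells pre-incubated 5 h, dosed with compound plus 300 nM L165041, kept 17 h at 37 C, FRET substrate 2 h RT, then CellTiter-Glo 30 min RT and luminescence.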
Background: Quantitative high-throughput screening tests each substance at several concentrations.

The target of test [2] is Peroxisome proliferator-activated receptor delta (Homo sapiens) (UniProt Q03181). Description: qHTS assay to identify small molecule antagonists of the peroxisome proliferator-activated receptor delta (PPARd) signaling pathway (AID 743215; active = well fitted inhibition curve with a large enough effect in the signal ratio in the repeat runs, not every such curve was filed as active; the % refers to the signal ratio;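 note: cells stimulated with agonist L165041 at 300 nM final during compound exposure; series mostly up to about 62 µM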). An outline of the steps: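 Fluorescence from cleaved LiveBLAzer B/G FRET substrate (2 h, room temperature) reports PPARd-driven beta-lactamase in HEK293H UAS-bla cells. Cells had been treated 17 h at 37 C with compound plus 300 nM final L165041.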
Peroxisome proliferator-activated receptor delta (Homo sapiens), sequence (Q03181 whole entry, looked up): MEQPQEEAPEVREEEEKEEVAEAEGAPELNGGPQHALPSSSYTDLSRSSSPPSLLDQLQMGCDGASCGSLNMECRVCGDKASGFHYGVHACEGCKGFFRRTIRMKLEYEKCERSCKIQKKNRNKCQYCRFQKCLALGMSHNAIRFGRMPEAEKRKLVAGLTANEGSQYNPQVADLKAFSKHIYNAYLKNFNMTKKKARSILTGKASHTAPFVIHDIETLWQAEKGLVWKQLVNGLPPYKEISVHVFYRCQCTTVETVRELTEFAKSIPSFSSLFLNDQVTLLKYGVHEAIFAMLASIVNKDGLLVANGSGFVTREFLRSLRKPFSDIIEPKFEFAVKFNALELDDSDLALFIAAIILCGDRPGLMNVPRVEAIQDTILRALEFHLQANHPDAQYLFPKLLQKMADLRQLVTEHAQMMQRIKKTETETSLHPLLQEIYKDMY

Test [3] in a line: qHTS assay to identify small molecule agonists of the farnesoid-X-receptor (FXR) signaling pathway - cell viability counter screen (AID 743218; active = well fitted curve in the direction sought with a large enough effect in the repeat runs; an effect the other way counts as inactive or inconclusive; note: nearly all actives have a fitted effect of over 45% in size). Put shortly: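 Readout: CellTiter-Glo luminescence, 30 min RT, multiplexed after the FXR-bla FRET reading. HEK 293T FXR-UAS-bla cells received compound 5 h post-plating and were incubated 16 h at 37 C.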
The nature of test [4]: qHTS assay to identify small molecule antagonists of the farnesoid-X-receptor (FXR) signaling pathway - cell viability counter screen (AID 743221; active = well fitted cell-killing curve with a large enough effect in the repeat runs, not every such curve was filed as active; note: nearly all actives have a fitted effect of over 50% in size). An outline of the steps: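 Cytotoxicity counter screen run in the FXR-bla reporter wells: HEK 293T cells exposed to compound with 50 uM (final) chenodeoxycholic acid for 16 h, 37 C, then viability measured by CellTiter-Glo luminescence after 30 min, room temperature.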

Test [5] addresses Vitamin D3 receptor (Homo sapiens) (UniProt P11473). Description: qHTS assay to identify small molecule agonists of the vitamin D receptor (VDR) signaling pathway (AID 743222). An outline of the steps:
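Following 4 h attachment at 37C, VDR-bla cells (2,000 per well) received DMSO-dissolved compounds or controls. After 16 h incubation, LiveBLAzer B/G FRET substrate was added and fluorescence read 2 h later at room temperature.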

The target is the same in test [6]. Description: qHTS assay to identify small molecule antagonists of the vitamin D receptor (VDR) signaling pathway (AID 743223; active = well fitted inhibition curve with a large enough effect in the signal ratio in the repeat runs, not every such curve was filed as active; the % refers to the signal ratio). An outline of the steps:
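Antagonist mode: compound added to VDR-bla cells alongside agonist 1alpha,25-dihydroxyvitamin D3 (3 nM final), incubation 16 h at 37C. Read-out is LiveBLAzer FRET fluorescence, 2 h at room temperature.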

Test [7] is described as follows: qHTS assay to identify small molecule agonists of the vitamin D receptor (VDR) signaling pathway - cell viability counter screen (AID 743224; active = well fitted curve in the direction sought with a large enough effect in the repeat runs; an effect the other way counts as inactive or inconclusive; note: series mostly up to about 63 µM; nearly all actives have a fitted effect of over 50% in size). Put shortly: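 In parallel with the bla FRET readout, cytotoxicity toward VDR-bla cells after 16 h compound exposure was assessed by CellTiter-Glo, with luminescence recorded after a 30 min room-temperature incubation.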
Test [8] is described as follows: qHTS assay to identify small molecule antagonists of the vitamin D receptor (VDR) signaling pathway - cell viability counter screen (AID 743225; active = well fitted curve in the direction sought with a large enough effect in the repeat runs; an effect the other way counts as inactive or inconclusive; note: nearly all actives have a fitted effect of over 50% in size). An outline of the steps:
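Cytotoxicity counter screen read by CellTiter-Glo luminescence (30 min, room temperature) in the same wells as the VDR-bla antagonist readout. HEK 293T VDR-UAS-bla cells had 16 h at 37C with compound and 3 nM (final) 1-alpha,25-dihydroxyvitamin D3, then 2 h with FRET substrate.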

The nature of test [9]: qHTS assay to identify small molecule agonists of the NFkB signaling pathway (AID 1159509; active = well fitted curve in the direction sought with a large enough effect in the signal ratio in the repeat runs, not every such curve was filed as active; the % refers to the signal ratio; note: series mostly up to about 61 µM). Put shortly: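 Beta-lactamase reporter assay run in quantitative high-throughput format on an NF-kB-responsive ME-180 line, with 5 hr compound treatment and a FRET-based blue/green fluorescence readout.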
A short description of test [10]: qHTS assay to identify small molecule agonists of the NFkB signaling pathway - cell viability counter screen (AID 1159515). Note: series mostly up to about 61 µM; nearly all actives have a fitted effect of over 55% in size. Put shortly:
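Plate 2,000 NFkB-bla ME-180 cells/well; incubate overnight. Add compounds, 5 hr at 37 C. Add FRET substrate, 1.5 hr RT. Add CellTiter-Glo, 30 min RT; read luminescence.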

Test [11] in a line: qHTS assay to identify small molecule agonists of the endoplasmic reticulum stress response signaling pathway (AID 1159516; active = well fitted activation curve with a large enough effect in the signal ratio in the repeat runs, not every such curve was filed as active; the % refers to the signal ratio). Put shortly:
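Beta-lactamase expression from the ER stress response element in HeLa reporter cells is quantified with the LiveBLAzer B/G FRET substrate, read at 405 nm excitation after 2 hr at room temperature, following 5 hr compound treatment at 37 C.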

A short description of test [12]: qHTS assay to identify small molecule agonists of the endoplasmic reticulum stress response signaling pathway - cell viability counter screen (AID 1159517). An outline of the steps:
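Steps: seed 1,500 ESRE-bla HeLa cells per well; incubate overnight at 37 C, 5% CO2; add compounds in DMSO for 5 hr; run FRET substrate 2 hr RT; add CellTiter-Glo, wait 30 min, read luminescence.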

Test [13] is described as follows: qHTS assay to identify small molecule antagonists of the retinoid-related orphan receptor gamma (ROR-gamma) signaling pathway - cell viability counter screen (AID 1159520; active = well fitted curve in the direction sought with a large enough effect in the repeat runs; an effect the other way counts as inactive or inconclusive; note: nearly all actives have a fitted effect of over 50% in size). An outline of the steps: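 Tet-on ROR gamma CHO cells were given compounds for 2 hr, then doxycycline hyclate at 1 uM final, and incubated 16 hr at 37 C. Viability was measured as ATP content by CellTiter-Glo luminescence.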

The target of test [14] is Nuclear receptor ROR-gamma (Homo sapiens) (UniProt P51449). Description: qHTS assay to identify small molecule antagonists of the retinoid-related orphan receptor gamma (ROR-gamma) signaling pathway (AID 1159521; active = well fitted curve in the direction sought with a large enough effect in the repeat runs; an effect the other way counts as inactive or inconclusive). Put shortly: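 Antagonist read-out: drop in luminescence (ONE-Glo) from an RORE-LUC reporter in CHO cells with doxycycline-inducible ROR-gamma; 2 hr compound pretreatment, 1 uM doxycycline, 16 hr incubation at 37 C.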

A short description of test [15]: qHTS assay to identify small molecule agonists of the AP-1 signaling pathway - cell viability counter screen (AID 1159525). Note: nearly all actives have a fitted effect of over 55% in size. An outline of the steps:
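Same-well cytotoxicity counter screen of the Tox21 10K library in ME-180 cells. The readout is ATP-dependent luminescence after 5 h compound treatment. Data are normalised to DMSO and tetra n-octyl ammonium bromide controls.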

A short description of test [16]: qHTS assay to identify small molecule agonists of the AP-1 signaling pathway (AID 1159526).
For test [17], the target named is Retinoic acid receptor RXR-alpha (Homo sapiens) (UniProt P19793). Description: qHTS assay to identify small molecule agonists of the RXR signaling pathway (AID 1159527). Note: nearly all actives have a fitted effect of over 35% in size. Note: potency is the fitted concentration of half-maximal effect. Put shortly:
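Agonist-mode beta-lactamase reporter assay: HEK 293T RXR-alpha-UAS-bla cells treated 16 hr at 37 C with compounds, 9-cis retinoic acid as positive control. LiveBLAzer FRET substrate, 405 nm excitation, 460/530 nm emission.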

For test [18], the target named is Bile acid receptor (Homo sapiens) (UniProt Q96RI1). Kind of test: qHTS assay to identify small molecule antagonists of the farnesoid-X-receptor (FXR) signaling pathway (AID 743217; active = well fitted inhibition curve with a large enough effect in the signal ratio in the repeat runs, not every such curve was filed as active; the % refers to the signal ratio; note: potency is the fitted concentration of half-maximal effect). An outline of the steps: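 FRET fluorescence after 2 h room-temperature LiveBLAzer loading gives the readout. Prior step: FXR-bla HEK 293T cells, seeded and incubated 5 h, received test compounds plus 50 uM final CDCA for 16 h at 37 °C.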
Bile acid receptor (Homo sapiens), sequence (Q96RI1 whole entry, looked up): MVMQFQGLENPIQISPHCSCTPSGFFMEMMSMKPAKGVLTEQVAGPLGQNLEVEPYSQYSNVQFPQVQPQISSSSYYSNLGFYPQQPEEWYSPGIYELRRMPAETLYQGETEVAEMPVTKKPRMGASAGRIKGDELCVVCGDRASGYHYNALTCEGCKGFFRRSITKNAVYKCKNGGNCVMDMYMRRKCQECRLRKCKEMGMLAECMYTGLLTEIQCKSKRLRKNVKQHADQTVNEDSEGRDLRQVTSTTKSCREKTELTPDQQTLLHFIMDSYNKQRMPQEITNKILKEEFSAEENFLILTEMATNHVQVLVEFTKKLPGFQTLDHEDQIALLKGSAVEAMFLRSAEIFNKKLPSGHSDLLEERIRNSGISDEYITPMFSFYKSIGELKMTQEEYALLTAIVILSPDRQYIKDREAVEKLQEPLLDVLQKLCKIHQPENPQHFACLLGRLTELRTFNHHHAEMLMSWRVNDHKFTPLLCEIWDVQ

For test [19] the target is unchanged. Description: qHTS assay to identify small molecule agonists of the farnesoid-X-receptor (FXR) signaling pathway (AID 743220; active = well fitted activation curve with a large enough effect in the signal ratio in the repeat runs, not every such curve was filed as active; the % refers to the signal ratio). An outline of the steps: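 FXR-UAS-bla HEK 293T cells carrying a UAS-driven beta-lactamase reporter were plated for 5 h at 37C/5% CO2, then exposed to DMSO-dissolved Tox21 10K compounds for 16 h at 37C. A LiveBLAzer B/G FRET substrate was loaded for 2 h at room temperature before fluorescence reading.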

Test [20] deals with Peroxisome proliferator-activated receptor delta (Homo sapiens) (UniProt Q03181). Description: qHTS assay to identify small molecule agonists of the peroxisome proliferator-activated receptor delta (PPARd) signaling pathway (AID 743212). Put shortly: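 Read-out: beta-lactamase FRET fluorescence after 2 h room-temperature incubation with LiveBLAzer B/G substrate. Cells were HEK293H carrying a UAS-bla reporter for PPARd, treated at 37 C with DMSO-dissolved compounds.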

Molecules are shown by their SMILES. Inconclusive results are not listed. Where a structure was tested more than once in an assay, its records may differ in their call. Activity calls are given as the source filed them. Unless noted, calls come from the whole dose curve.

Retinoic acid receptor RXR-alpha (Homo sapiens), sequence (P19793 whole entry, looked up): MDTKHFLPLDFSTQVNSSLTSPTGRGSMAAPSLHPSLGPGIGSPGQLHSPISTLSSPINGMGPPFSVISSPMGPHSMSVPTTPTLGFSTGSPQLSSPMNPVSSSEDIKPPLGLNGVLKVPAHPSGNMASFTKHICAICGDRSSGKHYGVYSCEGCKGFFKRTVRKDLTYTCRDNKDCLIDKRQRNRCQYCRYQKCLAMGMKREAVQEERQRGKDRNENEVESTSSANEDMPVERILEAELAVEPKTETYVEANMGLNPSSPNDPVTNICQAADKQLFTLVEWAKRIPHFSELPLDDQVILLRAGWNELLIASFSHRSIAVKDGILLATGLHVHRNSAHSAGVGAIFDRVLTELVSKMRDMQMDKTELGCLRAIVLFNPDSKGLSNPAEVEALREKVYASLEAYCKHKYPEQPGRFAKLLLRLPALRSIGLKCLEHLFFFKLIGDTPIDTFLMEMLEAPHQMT
Vitamin D3 receptor (Homo sapiens), sequence (P11473 whole entry, looked up): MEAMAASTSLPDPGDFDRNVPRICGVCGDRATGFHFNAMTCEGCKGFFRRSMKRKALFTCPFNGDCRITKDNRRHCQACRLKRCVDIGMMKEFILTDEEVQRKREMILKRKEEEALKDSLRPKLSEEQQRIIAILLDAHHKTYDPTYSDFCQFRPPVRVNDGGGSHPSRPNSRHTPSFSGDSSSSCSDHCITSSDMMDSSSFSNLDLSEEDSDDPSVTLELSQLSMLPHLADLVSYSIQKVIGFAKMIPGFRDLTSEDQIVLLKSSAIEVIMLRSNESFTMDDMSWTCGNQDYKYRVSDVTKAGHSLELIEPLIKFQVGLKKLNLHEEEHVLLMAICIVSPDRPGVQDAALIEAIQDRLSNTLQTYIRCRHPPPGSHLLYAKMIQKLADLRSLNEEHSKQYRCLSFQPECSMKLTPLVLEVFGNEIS

In the case of `NNC(=O)c1ccncc1`, the outcome in test [1], in test [2], in test [3], in [4], in [5] and in [6] was inactive. Besides, the compound was called inactive in test [7], in test [8], in test [9], in test [10], in test [11] and in [12]. For the same compound, the Potency entry in [13], in [14], in [15], in test [16] and in test [17] was “inactive” each time.

Take `Oc1ccc(/C=C/c2cc(O)cc(O)c2)cc1`: the outcome in test [1], in test [3], in test [19], in [4], in test [5] and in test [6] was inactive. Also, the compound was called inactive in [7], in [8], in [9], in [10], in test [11] and in test [12]. The Potency in test [18] is 24.5 µM (active). Moreover, the Potency entry in [13], in test [14], in test [15], in [16] and in test [17] was “inactive” in each case.

`N=C(N)c1ccc(OCCCCCOc2ccc(C(=N)N)cc2)cc1`: the compound was classed as inactive in test [20], in test [1], in test [3], in test [4], in test [5] and in test [6]. The call in test [7], in test [8], in test [9], in test [10], in test [11] and in test [12] was inactive. Also, the Potency entry in [13], in test [14], in [15], in test [16] and in test [17] was “inactive” in each case.

As to `O=c1ccc2ccccc2o1`, the compound was called inactive in test [1], in test [3], in test [19], in test [4], in [7] and in test [8]. Also, the outcome in test [9], in test [10], in test [11] and in test [12] was inactive. In addition, the Potency entry in test [18], in test [13], in test [14], in [15], in [16] and in test [17] was “inactive” in each case.

Consider `NC(=O)NC1NC(=O)NC1=O` (stereo not drawn), for which the call in test [20], in test [1], in [3], in test [4], in [5] and in test [6] was inactive. Moreover, the outcome in [7], in test [8], in test [9], in test [10], in [11] and in test [12] was inactive. In addition, the Potency result in test [13], in test [14], in test [15], in test [16] and in test [17] was “inactive” each time.

Regarding `CCC1(c2ccccc2)C(=O)NCNC1=O`, the result in [1], in [3], in test [19], in test [4], in test [5] and in [6] was inactive. Moreover, the outcome in test [7], in test [8], in [9], in [10], in test [11] and in test [12] was inactive. The Potency entry in test [18], in [13], in test [14], in test [15], in test [16] and in [17] was “inactive” each time.

In the case of `CC(O)CN(CCN(CC(C)O)CC(C)O)CC(C)O` (stereo not drawn), the result in [1], in test [2], in test [3], in [19], in [4] and in test [5] was inactive. Further, the compound was classed as inactive in [6], in test [7], in test [8], in test [9], in [10] and in test [11]. In test [12], the compound was classed as inactive. Also, the Potency result in test [18], in [13], in [14], in [15], in test [16] and in test [17] was “inactive” each time.

As for `O=c1cc[nH]c(=S)[nH]1`, the compound was classed as inactive in test [1], in [3], in [19], in test [4], in test [7] and in [8]. The compound was classed as inactive in [9], in [10], in [11] and in test [12]. The Potency result in test [18], in test [13], in test [14], in test [15] and in test [16] was “inactive” each time. For the same compound, the Potency in test [17] was 493 nM (active) and inactive.

The values above are taken from PubChem BioAssay (Tox21).
